Our source for the Potency and outcome values is PubChem BioAssay (Tox21).

Each structure is given as a SMILES string. Several values for one entry are separate records, joined by “and”; a condition that tells them apart may be missing. Equal entries are not always repeated. Records with an inconclusive call do not appear. A structure can be active in one record and inactive in another. Activity calls are given as the source filed them. Unless noted, calls follow the shape of the dose curve; as a rule, active = well fitted curve in the direction sought with a large enough effect in the repeat runs; inconclusive = weak or mixed curves; inactive = no such curve, though single readings can be large; an effect the other way counts as inactive or inconclusive.

Experiment [1] in a line: A CellTox Green Cytotoxicity Assay to monitor cytotoxicity in HEK293 cells - 32 hour (AID 1224881). Also: nearly all actives have a fitted effect of over 40% in size. Also: potency is read from the fitted curve at half-maximal effect. The following applies: CellTox Green fluorescence; series mostly up to 76.8 µM. In a few lines: (§1)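 Homogeneous no-lysis format: HEK293 cell suspension mixed with CellTox Green reagent, seeded, incubated 5 h at 37 C/5% CO2, then dosed by pintool with compound in DMSO.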
Experiment [2] is described as follows: A CellTox Green Cytotoxicity Assay to monitor cytotoxicity in HepG2 cells - 0 hour (AID 1224882). Also: nearly all actives have a fitted effect of over 35% in size. Also: potency is read from the fitted curve at half-maximal effect. The following applies: CellTox Green fluorescence; series mostly up to 76.8 µM. In a few lines: (§2)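 Fluorescent DNA-binding dye, 600 HepG2 cells/well, 5 h preincubation then compound in DMSO; same plates read at 0–40 h, 37 C.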
Experiment [3] in a line: A CellTox Green Cytotoxicity Assay to monitor cytotoxicity in HepG2 cells - 32 hour (AID 1224883). Also: nearly all actives have a fitted effect of over 50% in size. Also: potency is read from the fitted curve at half-maximal effect. To be noted: CellTox Green fluorescence; series mostly up to 76.8 µM. The gist of the method:
as §2

Experiment [4] in a line: A CellTox Green Cytotoxicity Assay to monitor cytotoxicity in HEK293 cells - 8 hour (AID 1224884). Also: nearly all actives have a fitted effect of over 35% in size. Also: potency is read from the fitted curve at half-maximal effect. The following applies: CellTox Green fluorescence; series mostly up to 76.8 µM. In a few lines:
as §1

A short description of experiment [5]: qHTS RealTime-Glo MT Cell Viability Assay in HepG2 cells - 16 hour (AID 1224885). Also: nearly all actives have a fitted effect of over 50% in size. To be noted: RealTime-Glo luminescence; series mostly up to 76.8 µM. In a few lines:
(§3)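 Compound treatment began 5 h after plating HepG2 cells (600/well) with NanoLuc luciferase and prosubstrate. Plates stayed at 37 C for 40 h; luminescence was captured at six time points, 0 h through 40 h.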
A general note: qHTS replaces the single test concentration by a dilution series.

The nature of experiment [6]: qHTS RealTime-Glo MT Cell Viability Assay in HEK293 cells - 24 hour (AID 1224886). Also: top concentration of the series differs between compounds; nearly all actives have a fitted effect of over 50% in size. The following applies: RealTime-Glo luminescence; series mostly up to 76.8 µM. In a few lines:
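Quantitative high-throughput screen of the Tox21 10K library in HEK293: cells and RealTime-Glo reagents plated together, compound added at 5 h, luminescence monitored through 40 h at 37 C.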

Experiment [7] can be described thus: qHTS RealTime-Glo MT Cell Viability Assay in HEK293 cells - 8 hour (AID 1224887). Also: top concentration of the series differs between compounds; nearly all actives have a fitted effect of over 50% in size. To be noted: RealTime-Glo luminescence; series mostly up to 76.8 µM. The gist of the method:
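Measured as luminescence from the same continuously cultured HEK293 wells at successive time points (0, 8, 16, 24, 32, 40 h) after compound addition. Reagent present from seeding; dosing at 5 h; incubation 37 C.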

Experiment [8] in a line: A CellTox Green Cytotoxicity Assay to monitor cytotoxicity in HEK293 cells - 16 hour (AID 1224888). Also: nearly all actives have a fitted effect of over 35% in size. To be noted: CellTox Green fluorescence; series mostly up to 76.8 µM. The gist of the method:
as §1

Experiment [9] in a line: qHTS RealTime-Glo MT Cell Viability Assay in HepG2 cells - 0 hour (AID 1224889). Also: nearly all actives have a fitted effect of over 50% in size. The following applies: RealTime-Glo luminescence; series mostly up to 76.8 µM. The gist of the method: as §3
Experiment [10] can be described thus: A CellTox Green Cytotoxicity Assay to monitor cytotoxicity in HepG2 cells - 8 hour (AID 1224890). Also: nearly all actives have a fitted effect of over 45% in size. Also: potency is read from the fitted curve at half-maximal effect. The following applies: CellTox Green fluorescence; series mostly up to 76.8 µM. In a few lines:
as §2

The nature of experiment [11]: qHTS assay to identify small molecule antagonists of the estrogen receptor alpha (ER-alpha) signaling pathway using the BG1 cell line in the presence of 0.1 nM 17-beta-estradiol - cell viability counter screen (AID 1259241). Also: nearly all actives have a fitted effect of over 40% in size. The following applies: VM7Luc4E2 (BG1) viability, CellTiter-Fluor protease, 22 h, 0.1 nM estradiol agonist added; series mostly up to 92.4 µM. The gist of the method: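 CellTiter-Fluor read (30 min, 37C) on ER-alpha/ERE-luc VM7Luc4E2 cells; 22 hr compound treatment; agonist 0.1 nM E2 final; same-well multiplex.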

Experiment [12] in a line: qHTS assay to identify small molecule antagonists of the androgen receptor (AR) signaling pathway using the MDA cell line in the presence of 0.5 nM R1881 - cell viability counter screen (AID 1259242). Also: nearly all actives have a fitted effect of over 45% in size. To be noted: MDA-kb2 viability, CellTiter-Fluor protease fluorescence, 16 h; series mostly up to 92.4 µM. The gist of the method: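 Human breast carcinoma MDA-kb2 cells, cultured without CO2, receive compounds alongside 0.5 nM (final) R1881 agonist. After 16 hr at 37C, viability is taken as live-cell protease signal.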

Experiment [13] concerns the target Estrogen receptor (Homo sapiens) (UniProt P03372). Description: qHTS assay to identify small molecule antagonists of the estrogen receptor alpha (ER-alpha) signaling pathway using the BG1 cell line in the presence of 0.1 nM 17-beta-estradiol (AID 1259244). Also: nearly all actives have a fitted effect of over 50% in size. Also: potency is read from the fitted curve at half-maximal effect. To be noted: VM7Luc4E2 (BG1) ERE-luciferase, antagonist mode, 0.1 nM E2, 22 h; series mostly up to 92.4 µM. The gist of the method:
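Seeding of stripped-serum-adapted VM7Luc4E2 cells, 24 h attachment, compound transfer, then 0.1 nM final 17beta-estradiol; after 22 h incubation, ONE-Glo reagent and luminescence reading.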

The nature of experiment [14]: qHTS assay to identify small molecule HDAC inhibitors (AID 1259364).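 Also: wild-type HCT-116 cells with endogenous class I/II HDAC activity; top concentration of the series differs between compounds; nearly all actives have a fitted effect of over 45% in size.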 To be noted: HCT-116 HDAC-Glo I/II luminescence, 2 h; series mostly up to 92.4 µM. The gist of the method: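 After a 2 hr compound incubation (37C, 5% CO2), HCT-116 cells seeded at 1,500/well the day before received HDAC-Glo reagent; signal read as luminescence after 30 min at room temperature.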
Experiment [15] can be described thus: qHTS assay to identify small molecule HDAC inhibitors - cell viability counter screen (AID 1259365). Also: nearly all actives have a fitted effect of over 50% in size. To be noted: HCT-116 viability, CellTiter-Glo ATP luminescence, 2 h; series mostly up to 92.4 µM. The gist of the method: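 To flag cytotoxic hits, 1,500 wild-type HCT-116 cells per well, plated the day before, receive test compounds for 2hr at 37 C before CellTiter-Glo reagent and a luminescence read.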

Experiment [16] can be described thus: qHTS assay to identify small molecule agonists of the sonic hedgehog signaling (Shh) pathway - cell viability counter screen (AID 1259366). Also: nearly all actives have a fitted effect of over 50% in size. Also: potency is read from the fitted curve at half-maximal effect. The following applies: NIH/3T3 Gli1-Luc viability, CellTiter-Fluor, 24 h; series mostly up to 92.4 µM. The gist of the method: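 Fluorescence from CellTiter-Fluor reports live cells in this counter screen. NIH/3T3-derived Gli1-Luc reporter cells receive test compounds for 24hr at 37C; reagent goes in at 23hr.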

The nature of experiment [17]: qHTS assay to identify small molecule agonists of the sonic hedgehog signaling (Shh) pathway (AID 1259368; calls by dose curve;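 also: NIH/3T3-derived 3T3Gli1-Luc cells carrying a stable Gli1-driven firefly luciferase reporter; nearly all actives have a fitted effect of over 15% in size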). To be noted: NIH/3T3 Gli1-Luc reporter, luciferase, 24 h; series mostly up to 92.4 µM. In a few lines:
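Stable NIH/3T3 Gli1-Luc reporter clone; 24 hr cpd exposure after a 4 hr settling period; luminescence endpoint.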

Experiment [18] is described as follows: qHTS assay to identify small molecule phospholipidosis (PLD) inducers (AID 1259344; active = well fitted curve in the direction sought with a large enough effect; an effect the other way counts as inactive or inconclusive). The following applies: HepG2 phospholipidosis, LipidTOX Red imaging, 24 h; series mostly up to 38.3 µM. In a few lines:
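Cells (HepG2, 900 per well) attach for 4 h, receive LipidTOX Red and compound together, incubate 24 h at 37 C, are fixed 30 min with paraformaldehyde/Hoechst, then imaged at one site per well.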

Experiment [19] is described as follows: qHTS assay to identify small molecule antagonists of the sonic hedgehog signaling (Shh) pathway - cell viability counter screen (AID 1259367). Also: nearly all actives have a fitted effect of over 55% in size. Also: potency is read from the fitted curve at half-maximal effect. To be noted: NIH/3T3 Gli1-Luc viability, CellTiter-Fluor, 24 h; series mostly up to 92.4 µM. The gist of the method: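 Cytotoxicity was assessed in parallel with Shh reporter activity by measuring live-cell protease fluorescence (CellTiter-Fluor) in NIH/3T3 cells stably carrying Gli1-Luc, treated with compound under conditioned medium stimulation for 23 hr plus 1 hr reagent incubation.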

Sequence of Estrogen receptor (Homo sapiens) (P03372 whole entry, looked up): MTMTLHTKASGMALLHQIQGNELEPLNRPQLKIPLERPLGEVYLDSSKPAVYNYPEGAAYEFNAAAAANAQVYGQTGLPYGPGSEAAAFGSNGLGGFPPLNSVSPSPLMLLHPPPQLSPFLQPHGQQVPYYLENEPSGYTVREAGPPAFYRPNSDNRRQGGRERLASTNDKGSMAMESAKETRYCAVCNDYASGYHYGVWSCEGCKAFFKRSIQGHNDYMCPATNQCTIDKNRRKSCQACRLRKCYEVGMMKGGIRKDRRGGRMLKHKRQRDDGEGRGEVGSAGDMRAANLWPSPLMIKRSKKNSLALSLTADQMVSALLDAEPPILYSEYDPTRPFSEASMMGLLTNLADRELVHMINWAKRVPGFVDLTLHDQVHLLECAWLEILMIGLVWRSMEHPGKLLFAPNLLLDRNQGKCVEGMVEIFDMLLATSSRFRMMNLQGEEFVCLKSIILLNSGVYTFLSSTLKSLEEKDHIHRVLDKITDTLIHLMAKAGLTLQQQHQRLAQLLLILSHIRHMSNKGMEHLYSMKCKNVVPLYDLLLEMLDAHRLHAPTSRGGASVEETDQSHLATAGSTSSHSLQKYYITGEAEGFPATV

With `CCCCCC=O`, the Potency result in [1], in experiment [2], in experiment [3], in [4], in experiment [5] and in experiment [6] was “inactive” each time. The Potency entry in [7], in [8], in experiment [9], in experiment [10], in experiment [11] and in experiment [12] was “inactive” in each case. The Potency result in experiment [13], in experiment [14], in [16] and in experiment [17] was “inactive” in each case. Moreover, the call in experiment [15] was inactive.
For `COc1cc([C@H]2Oc3cc([C@H]4Oc5cc(O)cc(O)c5C(=O)[C@@H]4O)ccc3O[C@@H]2CO)ccc1O`, the Potency entry in experiment [1] was “inactive and 15.1 µM (active)”; in experiment [2], “inactive and 21.3 µM (active)”; in experiment [3], “inactive and 21.3 µM (active)”; in experiment [4] it was “inactive and 16.9 µM (active)”; in [10], “inactive and 23.9 µM (active)”; in [16], 24.3 µM (active) and inactive. For the same molecule, in [19], the Potency was 27.2 µM (active) and inactive. For the same molecule, the Potency result in [5], in [6], in experiment [7], in [9], in experiment [11] and in [12] was “inactive” throughout. In addition, the Potency result in experiment [13], in experiment [18], in experiment [14] and in [17] was “inactive” throughout. Further, in experiment [15], the call was inactive.
For `Cc1ccc(S(=O)(=O)NCl)cc1`, the Potency result in [1], in [2], in experiment [3], in experiment [4], in [5] and in [6] was “inactive” throughout. For the same molecule, the Potency entry in [7], in experiment [8], in experiment [9], in [10], in experiment [11] and in [12] was “inactive” in each case. The Potency entry in experiment [13], in experiment [18], in experiment [14], in experiment [16] and in [17] was “inactive” in each case. The call in [15] was inactive.
As for `C=C[C@@]1(C)CC(=O)[C@]2(O)[C@@]3(C)[C@@H](O)CCC(C)(C)[C@@H]3[C@H](O)[C@H](OC(C)=O)[C@@]2(C)O1`, the Potency entry in experiment [1], in experiment [2], in experiment [3], in experiment [5], in experiment [6] and in experiment [7] was “inactive” in each case. Besides, the Potency entry in experiment [8], in experiment [9], in experiment [10], in [11], in experiment [12] and in [18] was “inactive” throughout. Also, the Potency entry in experiment [14], in [19] and in experiment [17] was “inactive” throughout. Moreover, the Potency in [13] was 15.4 µM (active) and 7.5 µM (active). Moreover, the molecule was classed as inactive in experiment [15].
With `Oc1c(Cl)ccc(Cl)c1Cl`, the Potency entry in experiment [1], in [2], in experiment [3], in experiment [4], in [5] and in experiment [7] was “inactive” in each case. Besides, the Potency result in experiment [8], in [9], in experiment [10], in experiment [12], in experiment [13] and in experiment [14] was “inactive” throughout. Moreover, the Potency result in experiment [16], in [19] and in experiment [17] was “inactive” throughout. Further, the molecule was classed as inactive in [15].
Regarding `CC(C)[N+](C)(CCOC(=O)C1c2ccccc2Oc2ccccc21)C(C)C`, the Potency entry in experiment [1], in [2], in experiment [3], in [4], in experiment [5] and in [7] was “inactive” each time. The Potency entry in [8], in [9], in experiment [10], in [11], in experiment [12] and in [13] was “inactive” throughout. Moreover, the Potency entry in experiment [18], in experiment [14], in experiment [16] and in [17] was “inactive” in each case. Besides, the result in experiment [15] was inactive.
`Brc1nc2ccccc2s1`: the Potency result in experiment [1], in [2], in experiment [3], in experiment [4], in experiment [5] and in [8] was “inactive” throughout. For the same molecule, the Potency entry in [9], in experiment [10], in [11], in experiment [12], in [13] and in experiment [14] was “inactive” each time. Moreover, the Potency entry in experiment [16] and in experiment [17] was “inactive” in each case. Further, the result in [15] was inactive.
